# Laboratory results published in PubChem BioAssay (Tox21).
# The source made the active and inactive calls. The call rests on the fitted dose curve; in most records, active means well fitted curve in the direction sought with a large enough effect in the repeat runs; inconclusive means weak or mixed curves; inactive means flat fitted curve, though single readings scatter.
# Assay: qHTS assay to test for compound auto fluorescence at 590 nm (red) in HEK293 cells (AID 720679)
# Details: red autofluorescence 540/590 nm; series mostly up to 91.3 µM
# From the text: National Center for Advancing Translational Sciences [NCATS]
# NIH Chemical Genomics Center [NCGC]
# U.S. Environmental Protection Agency [EPA]
# National Institutes of Environmental Health Sciences [NIEHS]
# National Toxicology Program [NTP]
# U.S. Food and Drug Administration [FDA]
# Compound auto fluorescence often interferes with screening of the compound library against various biological targets and signaling pathways. Some of these compounds may have fluorophoric properties. Such properties may interfere with the assay outputs resulting in false positives and/or negatives. To decrease such complications and ensure the compound activities are relevant in terms of biological response, the Tox21 10K compound library was screened for auto fluorescence.
# From the fluorophores used as reporter signals in our screening assays, the auto fluorescence equivalencies of compounds against three fluorophores have been evaluated: Triamterene, Fluorescein and Rose Bengal sodium for blue, green and red fluorescence, respectively. The fluorescence intensities were measured using Excitation/Emission wavelengths at 405/460nm, 485/535nm and 540/590nm for blue, green and red labels, respectively. This assay includes the red fluorescence data.
# Tox21 Assay Protocol Summary:
# 2,000 HEK293 cells in 5 uL of culture medium containing 10% dialyzed FBS per well were dispensed into black wall/clear bottom 1536-well plates using a Multidrop Combi Dispenser (Thermo Scientific). The assay plates were incubated for 4-5 hr at 37C to allow cell attachment to the well bottom, followed by the transfer of 23 nL compound or DMSO vehicle by a pintool work station (Kalypsys, San Diego, CA). After the assay plates were incubated overnight at 37C and 5% CO2, fluorescence intensities in the assay plates were measured by an Envision (PerkinElmer, Shelton, CT) plate reader using three labels for measuring blue, green and red fluorescence at […] 460, 535 and 590nm respectively.
row,SMILES,outcome
1,c1cc2c3c(cccc3c1)CC2,inactive
2,CCC12COCN1COC2,inactive
3,Cc1ccc(N)cc1Cl,inactive
4,Clc1ccc(Cl)cc1,inactive
5,CCC[CH2][Sn]([Cl])([Cl])[Cl],inactive
6,O=c1[nH]c(=O)[nH]c(=O)[nH]1,inactive
7,ClCc1cccnc1,inactive
8,CCCCN(CC)C(=O)SCCC,inactive
9,NCCc1ccc(O)cc1,inactive
10,Clc1cccc(Cl)c1Cl,inactive
11,COCCl,inactive
12,CC(C#N)CCC#N (stereo not given),inactive
13,OC(O)C(Cl)(Cl)Cl,inactive
14,CCOP(OCC)OCC,inactive
15,O=C(O)c1ccccn1,inactive
16,CC(C)(C)C(O)(CCc1ccc(Cl)cc1)Cn1cncn1 (stereo not given),inactive
17,CN=C=S,inactive
18,C1CN2CCN1CC2,inactive
19,CC1OC(C)OC(C)O1 (stereo not given),inactive
20,CCCN(CCC)c1c([N+](=O)[O-])cc(C(F)(F)F)cc1[N+](=O)[O-],inactive

row,SMILES,outcome
1,CC1C=[C-]C=C1.[C-]#[O+].[C-]#[O+].[C-]#[O+].[Mn],inactive
2,C=CC(N)=O,inactive
3,O=C(NC(=O)c1c(F)cccc1F)Nc1cc(Cl)c(OC(F)(F)C(F)C(F)(F)F)cc1Cl (stereo not given),inactive
4,O=c1[nH]c2ccccc2c(=O)o1,inactive
5,Nc1ccc(Br)cc1,inactive
6,CC(C)OC(=O)Nc1ccccc1,inactive
7,CCOP(=S)(OCC)Oc1cnc2ccccc2n1,inactive
8,CCCCCOC(=O)c1ccccc1C(=O)OCCCCC,inactive
9,CC(C)(C)OOC(=O)c1ccccc1,inactive
10,O=S(=O)(c1ccc(O)cc1)c1ccc(O)cc1,inactive
11,C#CC(C)(C)NC(=O)c1cc(Cl)cc(Cl)c1,inactive
12,CN1C(=O)CN=C(c2ccccc2)c2cc(Cl)ccc21,inactive
13,c1ccc2c(c1)oc1ccccc12,inactive
14,CCCCN(CCCC)SN(C)C(=O)Oc1cccc2c1OC(C)(C)C2,inactive
15,CCCCCCCCCCCC#N,inactive
16,CC(C)=C[C@@H]1[C@@H](C(=O)OCc2coc(Cc3ccccc3)c2)C1(C)C,inactive
17,O=C1CCCN1,inactive
18,CC(Br)C(=O)O (stereo not given),inactive
19,C#CCN(C)[C@H](C)Cc1ccccc1,inactive
20,Nc1ccccc1C(=O)O,inactive
